A word on the AC50: it is the concentration at which the activity in the assay is half-maximal.

We go through 13 compounds from PubChem BioAssay (EPA / NIEHS).

Test [1] concerns zebrafish Estrogen Receptor (ESR2B), gene 317733. The test can be described thus: ATG_zfER2b_XSP1: Attagene TRANS-FACTORIAL Multi-Species (XSP1) HepG2 Assay for zebrafish Estrogen Receptor (ESR2B) (AID 2283773). The procedure, abridged: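 Multiplexed TRANS format in transfected HepG2 liver cells, chimeric NR-Gal4 from zebrafish ESR2B. 24 h dosing; medium contains 3 nM 6-alpha-fluorotestosterone. mRNA induction by RT-PCR/CE, positive direction vs DMSO.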

Test [2] deals with frog Estrogen Receptor (ESR2), gene 100174814. The test can be described thus: ATG_frER2_XSP1: Attagene TRANS-FACTORIAL Multi-Species (XSP1) HepG2 Assay for frog Estrogen Receptor (ESR2) (AID 2283774). The procedure, abridged: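 HepG2, transient MRTU transfection (GAL4-UAS reporters, exogenous NR-Gal4 chimeras); 24 h compound exposure; 3 nM 6α-fluorotestosterone co-added; total RNA → RT-PCR → 6-FAM primer extension → HpaI → CE. Positive direction vs DMSO.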

Test [3] in a line: ACEA_AR_agonist_AUC_viability: ACEA Biosciences xCELLigence Real-Time Cell Analysis on Androgen Receptor Agonism for Viability (AID 2283775).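 As to AC50: viability read 80 hours after compound addition.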 The method in brief: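 22Rv1 cells; impedance growth kinetics; 8-pt 1:4 dilutions from 100 uM top final, ≤0.5% DMSO; n = 2; 80 h read; AUC viability, loss-of-signal vs DMSO.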
Test [4] deals with chicken Estrogen Receptor (ESR1), ESR1 (gene 396099) (UniProt P06212). The experiment in a line: ATG_chERa_XSP1: Attagene TRANS-FACTORIAL Multi-Species (XSP1) HepG2 Assay for chicken Estrogen Receptor (ESR1) (AID 2283779). The procedure, abridged: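 Read-out: fluorescent reporter mRNA fragments resolved by capillary electrophoresis after RT-PCR and HpaI digestion. Transfected HepG2 cells carried chimeric NR-Gal4 constructs, were dosed 24 h with 3 nM 6-alpha-fluorotestosterone added, and activity was fitted upward relative to DMSO.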
chicken Estrogen Receptor (ESR1), ESR1 (gene 396099), sequence (P06212 whole entry, looked up, the tested form may be a part): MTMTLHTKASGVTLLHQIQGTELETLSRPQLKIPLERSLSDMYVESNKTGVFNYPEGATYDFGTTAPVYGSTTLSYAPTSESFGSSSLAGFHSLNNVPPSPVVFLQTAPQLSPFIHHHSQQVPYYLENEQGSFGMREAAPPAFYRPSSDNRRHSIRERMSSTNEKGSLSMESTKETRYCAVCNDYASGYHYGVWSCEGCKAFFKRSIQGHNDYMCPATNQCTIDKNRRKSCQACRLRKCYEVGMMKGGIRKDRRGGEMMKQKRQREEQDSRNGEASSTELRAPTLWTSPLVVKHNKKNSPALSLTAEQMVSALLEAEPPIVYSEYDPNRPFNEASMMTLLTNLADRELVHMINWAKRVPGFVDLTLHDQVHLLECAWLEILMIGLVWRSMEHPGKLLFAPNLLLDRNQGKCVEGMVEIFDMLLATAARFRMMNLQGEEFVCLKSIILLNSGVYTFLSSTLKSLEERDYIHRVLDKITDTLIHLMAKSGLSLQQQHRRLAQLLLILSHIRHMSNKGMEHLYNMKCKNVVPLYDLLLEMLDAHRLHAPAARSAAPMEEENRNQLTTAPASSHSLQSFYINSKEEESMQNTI

Test [5] addresses Estrogen receptor (Homo sapiens) (UniProt P03372). The test can be described thus: ATG_hERa_XSP1: Attagene TRANS-FACTORIAL Multi-Species (XSP1) HepG2 Assay for human Estrogen Receptor (ESR1) (AID 2283780). The method in brief: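 Reporter transcripts from multiplexed GAL4-UAS units driven by NR-Gal4 chimeras in transiently transfected HepG2 were measured by RT-PCR with capillary electrophoresis 24 h post-dose, with 3 nM 6-alpha-fluorotestosterone present; gain-of-signal relative to DMSO.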

In test [6] the test system is turtle Estrogen Receptor (ESR1), gene 101933533. The experiment in a line: ATG_trERa_XSP1: Attagene TRANS-FACTORIAL Multi-Species (XSP1) HepG2 Assay for turtle Estrogen Receptor (ESR1) (AID 2283781). The procedure, abridged:
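Transfect HepG2 with reporter units → dose chemical 24 h (medium has 3 nM 6-alpha-fluorotestosterone) → isolate RNA, RT-PCR → FAM primer extension, HpaI digest → capillary electrophoresis; gain of signal vs DMSO.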

Test [7] in a line: ACEA_ER_AUC_viability: ACEA Biosciences xCELLigence Real-Time Cell Analysis on Estrogen Receptor Agonism for Viability (AID 2283782).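 Also: hit means loss of impedance signal meaning reduced cell growth or viability.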 The method in brief:
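Read-out: real-time electrical impedance (RT-CES) area under curve, loss of signal taken as reduced viability, normalized to DMSO baseline. T-47D cells, charcoal-stripped serum medium, compounds up to 100 uM final, continuous exposure, 80 h.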

In a further test the target is AR (gene 367) (UniProt P10275). The test can be described thus: ACEA_AR_antagonist_80hr: ACEA Biosciences xCELLigence Real-Time Cell Analysis on Androgen Receptor Antagonism for Proliferation (AID 2283787).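 Also: hits lower the impedance growth signal relative to DMSO.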 The method in brief:
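Measures real-time proliferation of 22Rv1 prostate cancer cells by electrode impedance at 80 hours after dosing. Test articles ran at eight concentrations (1:4 steps, top 100 uM final) in biological duplicate.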

Test [8] deals with Estrogen receptor beta (Homo sapiens) (UniProt Q92731). The test can be described thus: ATG_hERb_XSP1: Attagene TRANS-FACTORIAL Multi-Species (XSP1) HepG2 Assay for human Estrogen Receptor (ESR2) (AID 2283788). The method in brief:
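Transient MRTU transfection of HepG2; ERβ–GAL4 TRANS format; 24 h dosing; 3 nM 6α-fluorotestosterone co-added; RNA → RT-PCR → 6-FAM primer extension → CE; activity vs DMSO.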

Test [9] concerns the target GAL4 Transcription Factor (Internal Marker), GAL4 (gene 855828) (UniProt P04386). The experiment in a line: ATG_GAL4_XSP1: Attagene TRANS-FACTORIAL Multi-Species (XSP1) HepG2 Assay for GAL4 Transcription Factor (Internal Marker) (AID 2283789). The procedure, abridged: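 This background-control endpoint measures GAL4-driven reporter mRNA via RT-PCR and capillary electrophoresis of labelled fragments. Transiently transfected HepG2 cells were treated 24 h, with 3 nM 6-alpha-fluorotestosterone included, and gain-of-signal was fitted against DMSO.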

Test [10] in a line: ATG_M_06_XSP1: Attagene TRANS-FACTORIAL Multi-Species (XSP1) HepG2 Assay for M06 Transcription Factor (Internal Marker) (AID 2283790). The procedure, abridged:
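This background-control readout tracks M06 reporter mRNA, measured by RT-PCR and capillary electrophoresis. HepG2 cells transiently carrying the GAL4-UAS reporter panel were dosed for 24 h with 3 nM 6-alpha-fluorotestosterone added for partial AR stimulation; increases were scored relative to DMSO.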

Test [11] in a line: ATG_M_61_XSP1: Attagene TRANS-FACTORIAL Multi-Species (XSP1) HepG2 Assay for M61 Transcription Factor (Internal Marker) (AID 2283797). The procedure, abridged:
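Background-control readout: reporter transcripts measured by RT-PCR and capillary electrophoresis 24 h after dosing transiently transfected HepG2 multi-reporter cells, with 3 nM 6-alpha-fluorotestosterone present. Fitted in the positive direction relative to DMSO.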

Test [12] can be described thus: ATG_M_32_XSP1: Attagene TRANS-FACTORIAL Multi-Species (XSP1) HepG2 Assay for M32 Transcription Factor (Internal Marker) (AID 2283799). The method in brief: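 Reporter transcripts from the M32 internal-control unit measured by RT-PCR, FAM labelling, HpaI digestion and capillary electrophoresis after 24 h compound exposure of transfected HepG2, 3 nM 6-alpha-fluorotestosterone included; DMSO baseline, positive-direction fit.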

Test [13] concerns the target Peroxisome proliferator-activated receptor gamma (Homo sapiens) (UniProt P37231). The experiment in a line: ATG_hPPARg_XSP1: Attagene TRANS-FACTORIAL Multi-Species (XSP1) HepG2 Assay for human Peroxisome Proliferator-activated Receptor gamma (PPARg) (AID 2283800). The method in brief:
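Reporter mRNA induction, measured by RT-PCR with capillary electrophoresis 24 h after dosing, scored as gain over DMSO. Transfected HepG2 cells express exogenous NR-Gal4 chimeras driving GAL4-UAS reporters; medium includes 3 nM 6-alpha-fluorotestosterone.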

Test [14] deals with zebrafish Peroxisome Proliferator-activated Receptor gamma (PPARg), gene 557037. The test can be described thus: ATG_zfPPARg_XSP1: Attagene TRANS-FACTORIAL Multi-Species (XSP1) HepG2 Assay for zebrafish Peroxisome Proliferator-activated Receptor gamma (PPARg) (AID 2283801). The procedure, abridged: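 Trans-activation readout of chimeric zebrafish PPARg–GAL4 in transiently transfected human HepG2 cells, 24 h chemical exposure (medium includes 3 nM 6-alpha-fluorotestosterone). Reporter transcripts measured by RT-PCR and capillary electrophoresis, fitted as gain over DMSO.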

In test [15] the target is mouse Peroxisome Proliferator-activated Receptor gamma (PPARg), Pparg (gene 19016) (UniProt P37238). The test can be described thus: ATG_mPPARg_XSP1: Attagene TRANS-FACTORIAL Multi-Species (XSP1) HepG2 Assay for mouse Peroxisome Proliferator-activated Receptor gamma (PPARg) (AID 2283802). The procedure, abridged:
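Readout is reporter mRNA induction, measured by RT-PCR with 6-FAM labelling, HpaI digestion and capillary electrophoresis, 24 h post-dose relative to DMSO. Transient multi-reporter transfection of human HepG2 with mouse PPARg–GAL4 fusion; 3 nM 6-alpha-fluorotestosterone included.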

Test [16] is described as follows: ACEA_AR_antagonist_AUC_viability: ACEA Biosciences xCELLigence Real-Time Cell Analysis on Androgen Receptor Antagonism for Viability (AID 2283776).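 Also: area under impedance growth curve at 80 h after dosing as viability; hits lower the growth signal relative to DMSO meaning cytotoxicity.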 The procedure, abridged: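 22Rv1 human prostate cancer cells were seeded on electrode plates, monitored overnight, then exposed to eight 1:4 dilutions from 100 uM final. Impedance-based growth kinetics at 80 h gave an AUC viability endpoint normalized to DMSO.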

Test [17] is described as follows: STM_H9_NormalizedViability: Cytotoxicity Assessment at 120 hours in the Stemina devTOX quickPredict H9 human embryonic stem cell (hESC)-based Assay (AID 2283784). The procedure, abridged: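 Viability endpoint: background-corrected CellTiter-Fluor RFU expressed relative to the 0.1% DMSO mean on each plate. Undifferentiated H9 cells were treated with daily re-dosing and media change, and loss of signal was fitted.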

Inconclusive results are not listed. The source made the active and inactive calls. The calls were made as follows: active = hit-call score of the fitted dose curve at least 0.9, where 1 is the maximum; inconclusive = response in the unintended direction; inactive = score below 0.9.

AR (gene 367), sequence (P10275 whole entry, looked up): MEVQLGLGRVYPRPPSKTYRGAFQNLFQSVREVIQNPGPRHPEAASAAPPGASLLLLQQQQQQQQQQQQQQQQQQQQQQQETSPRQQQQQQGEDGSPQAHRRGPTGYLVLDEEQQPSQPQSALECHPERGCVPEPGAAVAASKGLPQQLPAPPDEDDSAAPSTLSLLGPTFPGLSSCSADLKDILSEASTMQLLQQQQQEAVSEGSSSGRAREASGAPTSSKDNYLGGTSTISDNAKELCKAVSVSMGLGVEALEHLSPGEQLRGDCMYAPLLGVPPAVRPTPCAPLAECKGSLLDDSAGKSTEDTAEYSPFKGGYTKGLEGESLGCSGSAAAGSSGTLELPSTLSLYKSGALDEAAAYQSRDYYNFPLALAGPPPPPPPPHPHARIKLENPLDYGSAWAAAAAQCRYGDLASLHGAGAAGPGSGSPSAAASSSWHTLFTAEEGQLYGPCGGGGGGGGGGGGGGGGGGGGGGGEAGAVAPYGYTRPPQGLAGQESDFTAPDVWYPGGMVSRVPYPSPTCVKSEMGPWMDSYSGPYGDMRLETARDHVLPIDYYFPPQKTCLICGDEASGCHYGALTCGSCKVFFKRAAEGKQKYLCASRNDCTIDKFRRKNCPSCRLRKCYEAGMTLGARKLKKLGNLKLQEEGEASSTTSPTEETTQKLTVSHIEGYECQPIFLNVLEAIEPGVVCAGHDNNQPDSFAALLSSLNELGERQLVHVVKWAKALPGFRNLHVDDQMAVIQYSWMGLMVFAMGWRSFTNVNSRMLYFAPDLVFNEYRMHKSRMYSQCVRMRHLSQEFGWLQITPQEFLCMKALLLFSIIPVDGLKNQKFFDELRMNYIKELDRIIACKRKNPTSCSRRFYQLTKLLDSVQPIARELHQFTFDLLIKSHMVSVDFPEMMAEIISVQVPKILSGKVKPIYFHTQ
GAL4 Transcription Factor (Internal Marker), GAL4 (gene 855828), sequence (P04386 whole entry, looked up, the tested form may be a part): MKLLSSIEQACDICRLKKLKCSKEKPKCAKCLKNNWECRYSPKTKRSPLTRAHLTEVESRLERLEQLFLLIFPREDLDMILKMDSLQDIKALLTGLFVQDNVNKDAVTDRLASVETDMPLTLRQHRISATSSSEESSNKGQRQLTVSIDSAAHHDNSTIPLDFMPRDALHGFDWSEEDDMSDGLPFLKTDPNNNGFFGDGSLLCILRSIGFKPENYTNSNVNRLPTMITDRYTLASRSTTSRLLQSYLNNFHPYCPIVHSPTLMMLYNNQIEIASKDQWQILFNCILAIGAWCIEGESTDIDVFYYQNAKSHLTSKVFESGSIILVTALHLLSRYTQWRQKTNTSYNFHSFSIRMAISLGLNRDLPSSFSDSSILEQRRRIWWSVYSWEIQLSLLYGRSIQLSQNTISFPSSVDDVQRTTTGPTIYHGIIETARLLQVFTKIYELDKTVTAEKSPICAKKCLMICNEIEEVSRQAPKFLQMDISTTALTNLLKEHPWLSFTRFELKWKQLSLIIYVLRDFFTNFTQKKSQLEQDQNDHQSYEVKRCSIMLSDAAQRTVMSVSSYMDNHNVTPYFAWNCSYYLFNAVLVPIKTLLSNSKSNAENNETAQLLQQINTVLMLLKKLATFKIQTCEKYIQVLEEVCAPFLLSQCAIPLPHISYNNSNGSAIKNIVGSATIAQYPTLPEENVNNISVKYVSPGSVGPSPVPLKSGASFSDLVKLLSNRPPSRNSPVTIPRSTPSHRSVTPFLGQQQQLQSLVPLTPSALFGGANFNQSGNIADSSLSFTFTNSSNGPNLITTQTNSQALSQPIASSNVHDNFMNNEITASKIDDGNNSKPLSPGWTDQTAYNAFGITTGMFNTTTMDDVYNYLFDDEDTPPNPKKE
mouse Peroxisome Proliferator-activated Receptor gamma (PPARg), Pparg (gene 19016), sequence (P37238 whole entry, looked up, the tested form may be a part): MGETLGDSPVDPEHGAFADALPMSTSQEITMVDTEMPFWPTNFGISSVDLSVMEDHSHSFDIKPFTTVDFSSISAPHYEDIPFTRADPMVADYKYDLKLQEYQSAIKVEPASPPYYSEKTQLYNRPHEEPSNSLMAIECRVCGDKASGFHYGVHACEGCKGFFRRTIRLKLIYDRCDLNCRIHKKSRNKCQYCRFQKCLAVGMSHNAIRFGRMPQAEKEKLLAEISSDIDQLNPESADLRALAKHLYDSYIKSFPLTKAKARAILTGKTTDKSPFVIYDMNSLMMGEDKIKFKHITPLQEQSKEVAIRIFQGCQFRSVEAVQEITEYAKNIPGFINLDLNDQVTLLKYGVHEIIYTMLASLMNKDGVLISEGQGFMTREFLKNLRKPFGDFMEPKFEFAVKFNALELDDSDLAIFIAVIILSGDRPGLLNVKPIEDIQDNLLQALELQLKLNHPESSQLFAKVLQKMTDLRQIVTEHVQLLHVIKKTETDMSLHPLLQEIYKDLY
Estrogen receptor (Homo sapiens), sequence (P03372 whole entry, looked up, the tested form may be a part): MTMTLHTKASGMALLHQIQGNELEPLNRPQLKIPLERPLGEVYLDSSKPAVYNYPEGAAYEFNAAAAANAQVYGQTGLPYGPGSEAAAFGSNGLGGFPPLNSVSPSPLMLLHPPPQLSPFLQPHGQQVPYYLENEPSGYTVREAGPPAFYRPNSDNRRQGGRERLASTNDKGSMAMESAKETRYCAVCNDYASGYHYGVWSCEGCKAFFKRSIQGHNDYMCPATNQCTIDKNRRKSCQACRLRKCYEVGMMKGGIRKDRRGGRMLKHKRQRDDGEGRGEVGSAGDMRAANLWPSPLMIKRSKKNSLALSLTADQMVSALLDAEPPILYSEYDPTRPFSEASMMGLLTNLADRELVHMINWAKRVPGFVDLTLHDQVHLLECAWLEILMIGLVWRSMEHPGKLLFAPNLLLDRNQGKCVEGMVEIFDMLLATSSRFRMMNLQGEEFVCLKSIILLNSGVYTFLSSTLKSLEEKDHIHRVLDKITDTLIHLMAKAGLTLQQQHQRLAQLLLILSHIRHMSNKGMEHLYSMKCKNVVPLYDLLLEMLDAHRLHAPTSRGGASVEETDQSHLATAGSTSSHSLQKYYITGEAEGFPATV
Estrogen receptor beta (Homo sapiens), sequence (Q92731 whole entry, looked up, the tested form may be a part): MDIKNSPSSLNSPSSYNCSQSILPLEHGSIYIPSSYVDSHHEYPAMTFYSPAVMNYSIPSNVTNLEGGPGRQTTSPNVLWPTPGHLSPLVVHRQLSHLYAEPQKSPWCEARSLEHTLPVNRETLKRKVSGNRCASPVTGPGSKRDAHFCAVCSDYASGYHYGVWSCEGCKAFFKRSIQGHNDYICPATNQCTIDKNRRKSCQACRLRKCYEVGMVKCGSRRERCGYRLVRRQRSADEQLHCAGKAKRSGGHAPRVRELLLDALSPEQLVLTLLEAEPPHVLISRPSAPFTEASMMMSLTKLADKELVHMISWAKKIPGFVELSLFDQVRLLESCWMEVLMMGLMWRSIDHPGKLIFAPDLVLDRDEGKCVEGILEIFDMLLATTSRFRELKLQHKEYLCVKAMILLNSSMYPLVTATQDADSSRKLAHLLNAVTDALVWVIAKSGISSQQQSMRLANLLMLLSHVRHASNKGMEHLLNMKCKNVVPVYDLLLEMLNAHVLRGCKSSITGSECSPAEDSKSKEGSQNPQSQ
Peroxisome proliferator-activated receptor gamma (Homo sapiens), sequence (P37231 whole entry, looked up, the tested form may be a part): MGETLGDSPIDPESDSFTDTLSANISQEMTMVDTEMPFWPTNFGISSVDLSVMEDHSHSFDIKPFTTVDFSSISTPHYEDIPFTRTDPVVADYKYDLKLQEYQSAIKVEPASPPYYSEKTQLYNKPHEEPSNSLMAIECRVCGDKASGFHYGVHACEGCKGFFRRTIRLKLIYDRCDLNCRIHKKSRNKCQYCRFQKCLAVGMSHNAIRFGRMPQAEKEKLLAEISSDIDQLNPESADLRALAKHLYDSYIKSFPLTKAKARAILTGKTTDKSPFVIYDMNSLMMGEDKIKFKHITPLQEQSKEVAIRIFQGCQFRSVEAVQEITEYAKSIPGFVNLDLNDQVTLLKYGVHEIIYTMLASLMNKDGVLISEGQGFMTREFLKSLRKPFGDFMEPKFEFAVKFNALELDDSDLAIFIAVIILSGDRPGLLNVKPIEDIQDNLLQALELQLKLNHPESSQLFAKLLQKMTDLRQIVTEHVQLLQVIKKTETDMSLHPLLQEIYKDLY

On to `C=CCc1cc(S(=O)(=O)c2ccc(O)c(CC=C)c2)ccc1O`, for which the AC50 was 1680 nM (active) in [1]; 1530 nM (active) in test [2]; 24300 nM (active) in [3]; 1190 nM (active) in test [4]; 1360 nM (active) in [5]; 1000 nM (active) in [6]. The AC50 was 76700 nM (active) in test [7], 26200 nM (active) with AR (gene 367), 4140 nM (active) in test [13] and 3630 nM (active) in [15]. Also, the compound was classed as inactive in test [8], in test [9], in test [10], in [11], in [12] and in test [14].
As to `Nc1ccn([C@@H]2O[C@H](CO)[C@@H](O)[C@@H]2O)c(=O)n1`, the half-maximal activity concentration (AC50) in test [3] is 1220 nM (active); in [16] it was 880 nM (active); in [17] it was 270 nM (active).
`c1ccc2c(c1)-c1cccc3c1c-2cc1ccccc13`: in test [3], the AC50 is 36500 nM (active).
As to `COCc1nnc(-c2ccc[n+]([O-])c2)n1-c1c(Cl)c(Cl)cc2[nH]c(=O)c(=O)[nH]c12`, the outcome (in [3]; in [16]; with AR (gene 367)) was inactive.
As for `CC(=O)c1ccccc1`, in test [3], the compound was called inactive.
For the compound `c1ccc(C(O[C@@H]2CCCN(CCc3ccc4c(c3)OCO4)C2)c2ccccc2)cc1`, the AC50 in test [3] is 41300 nM (active).
As for `OC[C@H]1O[C@@H]2O[C@H]3[C@H](O)[C@@H](O)[C@@H](O[C@H]4[C@H](O)[C@@H](O)[C@@H](O[C@H]5[C@H](O)[C@@H](O)[C@@H](O[C@H]6[C@H](O)[C@@H](O)[C@@H](O[C@H]7[C@H](O)[C@@H](O)[C@@H](O[C@H]1[C@H](O)[C@H]2O)O[C@@H]7CO)O[C@@H]6CO)O[C@@H]5CO)O[C@@H]4CO)O[C@@H]3CO`, the outcome in [3] and in [7] was inactive.
Take `O=C(O)c1cccc(C(=O)O)c1`: the compound was classed as inactive in [3].
On to `CCCCCCCCN(C)C`, for which the outcome in test [3] and in test [16] was inactive.
For the compound `OC(CCl)CCl`, the result in test [3] was inactive.
Consider `O=C1CN(N=Cc2ccc([N+](=O)[O-])o2)C(=O)N1`, for which the AC50 in test [17] was 3400 nM (active).
For the compound `OCc1c[nH]c2ccccc12`, the AC50 in test [7] was 87000 nM (active).
As to `Cc1ncc([C@@H](CCCCCCc2ccc3c(n2)NCCC3)CC(=O)O)cn1`, the figures for the AC50 in [3] and in [7] were 3.86 nM (active) and 3.82 nM (active), respectively. Moreover, the outcome in [17] was inactive.
